Results taken from PMC7862700, “An all-to-all approach to the identification of sequence-specific readers for epigenetic DNA modifications on cytosine”.

Assays:
Assay in all cases: DAPPL (digital affinity profiling via proximity ligation, sequencing); 10 mM Tris-HCl pH 7.5, 50 mM NaCl, 1 mM DTT, 4% glycerol, room temperature, 30 min; GST-TFs on glutathione beads, 16-mer random dsDNA library, 0.1% formaldehyde crosslink after washing; high values mean tight binding
Details in all cases: protein: recombinant; tags: N-terminal GST; dsDNA, one strand shown
FLI1 = biological target: T1, FLI1 (Homo sapiens, UniProt Q01543 1-452)
T1 sequence: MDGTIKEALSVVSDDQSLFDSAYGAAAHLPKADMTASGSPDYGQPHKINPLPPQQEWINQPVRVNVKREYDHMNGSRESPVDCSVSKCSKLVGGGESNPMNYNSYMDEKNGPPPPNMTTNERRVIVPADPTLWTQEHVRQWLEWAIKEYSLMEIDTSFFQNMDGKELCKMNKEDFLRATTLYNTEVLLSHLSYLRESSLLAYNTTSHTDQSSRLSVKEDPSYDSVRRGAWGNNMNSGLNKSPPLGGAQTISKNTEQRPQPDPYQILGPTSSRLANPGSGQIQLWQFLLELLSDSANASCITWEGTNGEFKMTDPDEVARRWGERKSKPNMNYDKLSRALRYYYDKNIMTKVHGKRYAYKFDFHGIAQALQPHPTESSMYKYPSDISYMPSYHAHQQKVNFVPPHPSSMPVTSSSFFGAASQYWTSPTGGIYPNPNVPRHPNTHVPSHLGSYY
Procedure, shortened: (§1)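 A tag-only sample was pooled with DNA-barcoded human transcription factors that had been expressed in yeast as GST fusions and captured on glutathione beads. The pools were incubated for 30 min at room temperature with 200 nmole of a random double-stranded 16-mer DNA library in Tris/NaCl/DTT/glycerol buffer, then washed, crosslinked with 0.1% formaldehyde, proximity-ligated (BsaI/T4 ligase, 1 h, 37 °C), PCR-amplified and sequenced on an Illumina NextSeq500. Binding signal is each hexamer's read frequency for a factor divided by its frequency for the tag-only sample.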

ELK1 = biological target: T2, ELK1 (Homo sapiens, UniProt P19419 1-428)
T2 sequence: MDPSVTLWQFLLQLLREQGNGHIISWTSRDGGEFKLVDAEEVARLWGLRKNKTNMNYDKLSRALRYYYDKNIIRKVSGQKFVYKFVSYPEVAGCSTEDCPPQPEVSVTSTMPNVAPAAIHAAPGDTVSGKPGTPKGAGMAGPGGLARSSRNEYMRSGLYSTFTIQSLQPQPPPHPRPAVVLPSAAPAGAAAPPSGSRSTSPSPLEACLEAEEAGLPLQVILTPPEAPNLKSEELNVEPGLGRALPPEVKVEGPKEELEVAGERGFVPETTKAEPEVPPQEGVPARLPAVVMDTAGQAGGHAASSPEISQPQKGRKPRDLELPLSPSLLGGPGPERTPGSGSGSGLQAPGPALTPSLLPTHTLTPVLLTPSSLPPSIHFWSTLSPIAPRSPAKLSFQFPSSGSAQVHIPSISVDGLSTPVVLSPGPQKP
Procedure, shortened: as §1

GABPA = biological target: T3, GABPA (Homo sapiens, UniProt Q06546 1-454)
T3 sequence: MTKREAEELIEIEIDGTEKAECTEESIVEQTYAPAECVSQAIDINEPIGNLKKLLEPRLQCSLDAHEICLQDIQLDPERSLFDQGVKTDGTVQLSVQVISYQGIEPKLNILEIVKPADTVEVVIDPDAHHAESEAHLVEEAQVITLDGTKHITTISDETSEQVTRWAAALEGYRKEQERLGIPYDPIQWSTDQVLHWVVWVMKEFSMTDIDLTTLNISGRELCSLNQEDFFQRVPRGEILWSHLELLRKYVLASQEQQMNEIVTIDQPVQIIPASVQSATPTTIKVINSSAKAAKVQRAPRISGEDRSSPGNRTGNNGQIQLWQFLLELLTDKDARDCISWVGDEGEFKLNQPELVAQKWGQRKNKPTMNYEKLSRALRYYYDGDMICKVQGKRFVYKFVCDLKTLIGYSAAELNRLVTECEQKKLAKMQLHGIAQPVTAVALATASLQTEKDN
Procedure, shortened: as §1

ERG = biological target: T4, ERG (Homo sapiens, UniProt P11308 1-479)
T4 sequence: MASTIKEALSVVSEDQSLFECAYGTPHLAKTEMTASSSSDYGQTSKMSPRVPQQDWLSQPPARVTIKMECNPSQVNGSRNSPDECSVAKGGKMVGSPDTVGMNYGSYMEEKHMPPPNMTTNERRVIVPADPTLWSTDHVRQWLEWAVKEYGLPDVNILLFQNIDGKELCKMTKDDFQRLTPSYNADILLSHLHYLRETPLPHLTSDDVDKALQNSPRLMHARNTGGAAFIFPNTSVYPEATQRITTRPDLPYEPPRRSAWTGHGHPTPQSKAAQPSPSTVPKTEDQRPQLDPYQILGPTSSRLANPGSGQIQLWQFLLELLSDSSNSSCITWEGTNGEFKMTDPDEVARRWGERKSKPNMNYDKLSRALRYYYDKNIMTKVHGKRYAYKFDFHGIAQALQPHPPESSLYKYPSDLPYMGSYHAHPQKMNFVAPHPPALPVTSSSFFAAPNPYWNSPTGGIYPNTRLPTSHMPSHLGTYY
Procedure, shortened: as §1

ELF1 = ELF1 (Homo sapiens, UniProt P32519 1-619)
Procedure, shortened: as §1

EHF = biological target: T5, EHF (Homo sapiens, UniProt Q9NZC4 1-300)
T5 sequence: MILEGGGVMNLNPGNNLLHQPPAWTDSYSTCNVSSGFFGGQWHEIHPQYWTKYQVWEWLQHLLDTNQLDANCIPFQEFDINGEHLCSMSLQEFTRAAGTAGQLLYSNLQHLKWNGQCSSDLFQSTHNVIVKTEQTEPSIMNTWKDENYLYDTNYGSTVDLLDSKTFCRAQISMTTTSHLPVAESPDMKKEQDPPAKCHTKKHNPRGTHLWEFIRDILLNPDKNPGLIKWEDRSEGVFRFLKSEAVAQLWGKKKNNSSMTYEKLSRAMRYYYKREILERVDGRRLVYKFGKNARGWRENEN
Procedure, shortened: as §1

SPI1 = SPI1 (Homo sapiens, UniProt P17947 1-270)
Procedure, shortened: as §1

SPIB = SPIB (Homo sapiens, UniProt Q01892 1-262)
Procedure, shortened: as §1

ELK3 = biological target: T6, ELK3 (Homo sapiens, UniProt P41970 1-407)
T6 sequence: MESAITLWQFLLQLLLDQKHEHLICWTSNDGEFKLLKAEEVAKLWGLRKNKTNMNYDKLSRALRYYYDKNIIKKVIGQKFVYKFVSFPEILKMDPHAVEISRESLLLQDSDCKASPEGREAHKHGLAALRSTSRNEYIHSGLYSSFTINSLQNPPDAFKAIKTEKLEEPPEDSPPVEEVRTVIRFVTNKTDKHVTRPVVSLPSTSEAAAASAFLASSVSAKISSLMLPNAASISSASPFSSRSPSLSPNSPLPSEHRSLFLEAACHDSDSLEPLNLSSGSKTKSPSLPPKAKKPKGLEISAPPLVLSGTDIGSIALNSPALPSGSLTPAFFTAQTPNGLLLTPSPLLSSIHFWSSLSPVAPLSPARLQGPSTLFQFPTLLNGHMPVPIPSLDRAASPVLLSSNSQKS
Procedure, shortened: as §1

SPIB, sequence (Q01892 whole entry): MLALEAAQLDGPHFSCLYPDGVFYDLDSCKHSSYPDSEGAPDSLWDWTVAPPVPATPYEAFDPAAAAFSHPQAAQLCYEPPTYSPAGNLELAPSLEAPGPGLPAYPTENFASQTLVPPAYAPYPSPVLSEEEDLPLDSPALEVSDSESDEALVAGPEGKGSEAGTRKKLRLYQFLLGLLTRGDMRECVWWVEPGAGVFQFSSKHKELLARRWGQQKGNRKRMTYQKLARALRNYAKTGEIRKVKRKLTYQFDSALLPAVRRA
ELF1, sequence (P32519 whole entry): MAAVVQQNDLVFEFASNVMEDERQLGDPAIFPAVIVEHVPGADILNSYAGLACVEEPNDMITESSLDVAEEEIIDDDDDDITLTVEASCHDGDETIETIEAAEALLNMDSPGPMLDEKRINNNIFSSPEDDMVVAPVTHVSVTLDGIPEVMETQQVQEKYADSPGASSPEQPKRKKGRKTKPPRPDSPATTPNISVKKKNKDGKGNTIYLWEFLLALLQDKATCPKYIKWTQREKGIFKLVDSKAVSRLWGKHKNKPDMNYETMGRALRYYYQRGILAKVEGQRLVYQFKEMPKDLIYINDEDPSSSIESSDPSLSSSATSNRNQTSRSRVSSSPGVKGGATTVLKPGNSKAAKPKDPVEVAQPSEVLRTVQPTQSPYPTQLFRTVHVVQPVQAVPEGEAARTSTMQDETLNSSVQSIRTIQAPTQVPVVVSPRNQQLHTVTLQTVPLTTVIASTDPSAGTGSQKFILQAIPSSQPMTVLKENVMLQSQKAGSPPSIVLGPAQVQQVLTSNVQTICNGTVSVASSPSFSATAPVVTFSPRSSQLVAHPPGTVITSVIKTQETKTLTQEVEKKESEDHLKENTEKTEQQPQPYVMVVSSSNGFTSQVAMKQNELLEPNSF

With ATTTTC as the sequence, how does the binding signal (FLI1) read?
Its binding signal is 1.47 fold enrichment (6-mer frequency, TF over GST control).

And the binding signal (ELK1)?
Its binding signal is 1.35 fold enrichment (6-mer frequency, TF over GST control).

What about the binding signal (GABPA) of the same sequence?
The binding signal was 1.46 fold enrichment (6-mer frequency, TF over GST control).

And the binding signal (ERG)?
Its binding signal is 1.46 fold enrichment (6-mer frequency, TF over GST control).

And the binding signal (ELF1)?
Its binding signal is 1.31 fold enrichment (6-mer frequency, TF over GST control).

What about the binding signal (EHF) of the same sequence?
The binding signal was 1.49 fold enrichment (6-mer frequency, TF over GST control).

What about the binding signal (SPI1) of the same sequence?
The binding signal was 1.56 fold enrichment (6-mer frequency, TF over GST control).

And the binding signal (SPIB)?
The binding signal was 1.41 fold enrichment (6-mer frequency, TF over GST control).

And the binding signal (ELK3)?
Its binding signal is 1.31 fold enrichment (6-mer frequency, TF over GST control).
